The results in this text go back to PubChem BioAssay (Tox21).

Several values for one entry are separate records, joined by “and”; a condition that tells them apart may be missing. Equal values may be shown once. Records with an inconclusive call do not appear. Some compounds were tested as several samples or in several runs, with calls that do not always agree. Activity calls are given as the source filed them. Calls follow the shape of the dose curve; as a rule, active = well fitted curve in the direction sought with a large enough effect in the repeat runs; inconclusive = weak or mixed curves; inactive = no such curve, though single readings can be large; an effect the other way counts as inactive or inconclusive.
% is scaled to controls: 0 for no effect and ±100 for the full control effect; potency is read from the fitted curve at half-maximal effect.
Also: nearly all actives have a fitted effect of over 50% in size.

The target in the first experiment is Cytochrome P450 1A2 (Homo sapiens) (UniProt P05177). The experiment can be described thus: Cytochrome P450 Family 1 Subfamily A Member 2 (CYP1A2) small molecule antagonists: luciferase reporter qHTS assay (AID 1671199). To be noted: P450-Glo CYP1A2 enzyme, luciferin luminescence, 1 h; series mostly up to 53 µM; activity change, negative = inhibition: at the top concentration. The method in brief: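 P450-Glo CYP1A2, 1536-well qHTS: enzyme/proluciferin substrate + cpd (DMSO), 10 min RT; NADPH regen, 1 h RT; detection reagent, 20 min; luminescence, RLU.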
Chain of Cytochrome P450 1A2 (Homo sapiens) (P05177 whole entry, looked up): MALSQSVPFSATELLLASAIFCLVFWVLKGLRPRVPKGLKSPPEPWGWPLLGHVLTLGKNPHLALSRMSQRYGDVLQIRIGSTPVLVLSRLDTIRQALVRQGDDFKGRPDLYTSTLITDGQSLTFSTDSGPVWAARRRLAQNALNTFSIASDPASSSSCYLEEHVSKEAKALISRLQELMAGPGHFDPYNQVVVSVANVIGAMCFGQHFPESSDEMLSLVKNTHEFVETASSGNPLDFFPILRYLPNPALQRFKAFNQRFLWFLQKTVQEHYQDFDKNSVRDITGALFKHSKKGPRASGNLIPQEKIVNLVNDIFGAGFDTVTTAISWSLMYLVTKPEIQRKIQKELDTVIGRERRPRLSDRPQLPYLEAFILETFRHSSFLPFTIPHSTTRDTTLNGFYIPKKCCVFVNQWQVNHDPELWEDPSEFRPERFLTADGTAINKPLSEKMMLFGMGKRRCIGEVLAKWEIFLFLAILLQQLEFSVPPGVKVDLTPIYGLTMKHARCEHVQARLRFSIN
As to `Cc1occc(=O)c1OC(=O)C(C)C`, the “activity change, negative = inhibition” value was -23.5% [at 115 µM] (inactive).
Take `CC(C)CCCCCCc1ccc(O)cc1`: the Potency was 28.8 µM (active).
The same measure, in the same setting: in the case of `O=C1OC2(c3ccc(O)cc3Oc3cc(O)ccc32)c2ccccc21` it was “inactive”; in that of `O=C(O)c1cn(-c2ccc(F)cc2)c2cc(N3CCNCC3)c(F)cc2c1=O`, “inactive”.
As to `CCCCCCCCCCCCCCCCCl`, the “activity change, negative = inhibition” value is -21.5% [at 23.6 µM] (inactive).
As to `NC(Cc1ccc(Cl)cc1)C(=O)O` (configuration not stated), the activity change, negative = inhibition was 10.8% [at 0.435 µM] (inactive).
Same read-out and setting: in the case of `CCC(CO)(CO)COCC(CC)(CO)CO` it was -13.8% [at 115 µM] (inactive); in that of `C=C(C)C1CC=C(C)C(OC(C)=O)C1` (configuration not stated), -23% [at 115 µM] (inactive).
Still for that read-out and setting: the result for `O=C(O[C@@H]1Cc2c(O)cc(O)cc2O[C@@H]1c1cc(O)c(O)c(O)c1)c1cc(O)c(O)c(O)c1` reads -11% [at 115 µM] (inactive).
As to `C[N+]1([O-])CCOCC1`, the Potency is 31.6 µM (active).
As to `O=C(O)Cn1cnnn1`, the “activity change, negative = inhibition” value is -16.3% (inactive).
On the same count and under the same terms, the result for `CC(=O)CC(C)=O` reads -9.66% [at 115 µM] (inactive).
As for `CC(C)(C)c1cc(C(C)(C)C)c(O)c(C(C)(C)C)c1`, the Potency result is “inactive”.
For `Cc1cc(C2(c3cc(C)c(O)cc3C)OS(=O)(=O)c3ccccc32)c(C)cc1O`, the Potency was 31.7 µM (active).
On to `O=C(O)CCc1ccccc1`, for which the “activity change, negative = inhibition” value is -8.06% [at 115 µM] (inactive).
Take `CCN(CC)C(=O)Nc1ccc(OCC(O)CNC(C)(C)C)c(C(C)=O)c1` (configuration not stated): the “activity change, negative = inhibition” value was 1.19% (inactive).
On the same count and under the same terms, in the case of `c1ccc2n[nH]nc2c1` it was -10.1% [at 115 µM] (inactive).
As for `CCC[C@H](N[C@@H](C)C(=O)N1[C@H](C(=O)O)C[C@@H]2CCCC[C@@H]21)C(=O)OCC`, the Potency was 17.4 µM (active) and inactive.
The same measure, in the same setting: in the case of `CCCOC(=O)c1cc(O)c(O)c(O)c1` it was 39.7 µM (active) and 39.9 µM (active).
Same read-out and setting: the result for `Nc1cc(S(=O)(=O)O)cc2cc(S(=O)(=O)O)cc(O)c12` reads “inactive and 39.9 µM (active)”; that for `CCn1c2ccccc2c2cc(N)ccc21`, 626 nM (active) and 2.24 µM (active) and 5.03 µM (active).
In the case of `OCC(CO)N[C@H]1C[C@](O)(CO)[C@@H](O)[C@H](O)[C@H]1O`, the “activity change, negative = inhibition” value is 11.9% (inactive).
Regarding `Nc1nc2ccccc2[nH]1`, the Potency entry was “inactive”.
On to `CC(C)(O)CCC(C)(C)O`, for which the “activity change, negative = inhibition” value was -0.4% [at 115 µM] (inactive).
The same measure, in the same setting: in the case of `CC(C)(C)NCC(O)COc1ccccc1OCC1CCCO1` (configuration not stated) it was -6.99% (inactive); in that of `Cc1cc(OCCOCC[N+](C)(C)Cc2ccccc2)ccc1C(C)(C)CC(C)(C)C`, -1.47% (inactive).
On to `c1ccc2cc3c(ccc4ccccc43)cc2c1`, for which the Potency was 897 nM (active) and 894 nM (active).
Still for that read-out and setting: in the case of `COc1ccc(COC(C)=O)cc1` it was 28.8 µM (active) and 44.8 µM (active).
On the same count and under the same terms, in the case of `CCN(CC)c1ccc2c(C)cc(=O)oc2c1` it was 2.02 µM (active) and 2.83 µM (active); in that of `CCCCCCCCCCCCc1ccccc1O`, 35.1 µM (active) and 31.7 µM (active); in that of `CN1C(=O)c2ccc([N+](=O)[O-])cc2C1=O`, 20 µM (active).
As to `Cc1cc(C(C)(C)C)c(O)c(C(C)(C)C)c1`, the “activity change, negative = inhibition” value was -28.3% [at 115 µM] (inactive).
For the compound `OCCN1CCNCC1`, the “activity change, negative = inhibition” value was 2.87% [at 115 µM] (inactive).
For the compound `Cc1cccc(O)c1C`, the Potency was 46.1 µM (active).
Consider `C1COC(NC(C2CC2)C2CC2)=N1`, for which the “activity change, negative = inhibition” value is -15.8% (inactive).
Regarding `CCOC(=O)C(C)C(C)=O` (configuration not stated), the Potency was 35.8 µM (active).

In another experiment the target is Voltage-gated inwardly rectifying potassium channel KCNH2 (Homo sapiens) (UniProt Q12809). The experiment can be described thus: Human Ether-a-go-go-Related Gene (hERG) channel small molecule antagonists: fluorescence cell-based qHTS assay (AID 1671200).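 As to activity change, negative = inhibition: hERG-expressing U2OS cells given a thallium stimulus after FluxOR II dye loading.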 To be noted: hERG-U2OS cells, FluxOR thallium flux fluorescence; series mostly up to 76.8 µM; activity change, negative = inhibition: at the top concentration. The gist of the method: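 Quantitative HTS in hERG-U2OS cells: thallium entry through the channel reports activity, read as continuous 480/540 nm fluorescence over 2 min after stimulus addition.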
Chain of Voltage-gated inwardly rectifying potassium channel KCNH2 (Homo sapiens) (Q12809 whole entry, looked up): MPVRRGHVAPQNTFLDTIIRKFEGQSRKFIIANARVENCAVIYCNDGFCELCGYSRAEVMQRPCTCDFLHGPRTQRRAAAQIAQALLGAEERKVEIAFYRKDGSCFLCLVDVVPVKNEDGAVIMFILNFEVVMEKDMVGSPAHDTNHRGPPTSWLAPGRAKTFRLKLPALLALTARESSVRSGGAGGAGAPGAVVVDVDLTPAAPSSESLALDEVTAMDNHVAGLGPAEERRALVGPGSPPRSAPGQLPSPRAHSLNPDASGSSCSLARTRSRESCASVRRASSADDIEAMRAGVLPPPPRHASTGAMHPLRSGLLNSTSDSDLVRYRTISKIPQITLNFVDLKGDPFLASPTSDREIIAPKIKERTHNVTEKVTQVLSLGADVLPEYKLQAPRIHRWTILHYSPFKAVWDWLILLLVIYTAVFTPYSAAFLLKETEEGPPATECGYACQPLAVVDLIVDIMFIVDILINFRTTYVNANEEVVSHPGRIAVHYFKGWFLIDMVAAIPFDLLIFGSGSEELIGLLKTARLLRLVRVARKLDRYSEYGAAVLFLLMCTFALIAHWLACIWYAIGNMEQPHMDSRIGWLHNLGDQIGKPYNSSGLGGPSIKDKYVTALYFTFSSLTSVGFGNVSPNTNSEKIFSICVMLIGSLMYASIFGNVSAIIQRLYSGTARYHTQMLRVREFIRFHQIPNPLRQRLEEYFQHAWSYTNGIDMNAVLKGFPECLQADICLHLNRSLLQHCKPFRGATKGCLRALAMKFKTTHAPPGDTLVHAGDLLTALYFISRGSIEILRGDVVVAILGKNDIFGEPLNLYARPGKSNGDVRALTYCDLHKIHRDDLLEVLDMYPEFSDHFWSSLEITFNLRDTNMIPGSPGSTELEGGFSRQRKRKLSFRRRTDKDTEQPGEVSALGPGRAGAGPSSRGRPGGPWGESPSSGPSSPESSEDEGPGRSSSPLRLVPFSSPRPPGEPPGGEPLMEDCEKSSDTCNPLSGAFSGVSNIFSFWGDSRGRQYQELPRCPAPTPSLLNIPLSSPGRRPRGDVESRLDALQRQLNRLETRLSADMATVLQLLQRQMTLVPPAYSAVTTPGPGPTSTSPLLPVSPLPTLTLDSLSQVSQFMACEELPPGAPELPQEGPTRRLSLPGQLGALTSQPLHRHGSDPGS
On to `Cc1occc(=O)c1OC(=O)C(C)C`, for which the “activity change, negative = inhibition” value was 1.95% (inactive).
Consider `CC(C)CCCCCCc1ccc(O)cc1`, for which the Potency was 39.6 µM (active).
Still for that read-out and setting: the result for `O=C1OC2(c3ccc(O)cc3Oc3cc(O)ccc32)c2ccccc21` reads 15.5 µM (active) and inactive; that for `O=C(O)c1cn(-c2ccc(F)cc2)c2cc(N3CCNCC3)c(F)cc2c1=O`, “inactive”.
On to `CCCCCCCCCCCCCCCCCl`, for which the activity change, negative = inhibition is -0.466% [at 15.8 µM] (inactive).
The same measure, in the same setting: in the case of `NC(Cc1ccc(Cl)cc1)C(=O)O` (configuration not stated) it was 10.3% [at 0.29 µM] (inactive); in that of `CCC(CO)(CO)COCC(CC)(CO)CO`, 0.0483% (inactive).
Turning to `C=C(C)C1CC=C(C)C(OC(C)=O)C1` (configuration not stated), the Potency result was “inactive”.
Turning to `O=C(O[C@@H]1Cc2c(O)cc(O)cc2O[C@@H]1c1cc(O)c(O)c(O)c1)c1cc(O)c(O)c(O)c1`, the Potency result is “inactive”.
Take `C[N+]1([O-])CCOCC1`: the “activity change, negative = inhibition” value was -0.824% (inactive).
Same read-out and setting: the result for `O=C(O)Cn1cnnn1` reads 0.827% [at 35.3 µM] (inactive); that for `CC(=O)CC(C)=O`, 6.73% (inactive).
Consider `CC(C)(C)c1cc(C(C)(C)C)c(O)c(C(C)(C)C)c1`, for which the Potency is 7.76 µM (active).
For `Cc1cc(C2(c3cc(C)c(O)cc3C)OS(=O)(=O)c3ccccc32)c(C)cc1O`, the Potency result is “inactive”.
For the compound `O=C(O)CCc1ccccc1`, the “activity change, negative = inhibition” value is -11% (inactive).
Same read-out and setting: the result for `CCN(CC)C(=O)Nc1ccc(OCC(O)CNC(C)(C)C)c(C(C)=O)c1` (configuration not stated) reads -1.3% [at 35.3 µM] (inactive).
Take `c1ccc2n[nH]nc2c1`: the Potency result is “inactive”.
Take `CCC[C@H](N[C@@H](C)C(=O)N1[C@H](C(=O)O)C[C@@H]2CCCC[C@@H]21)C(=O)OCC`: the Potency result was “inactive”.
On the same count and under the same terms, in the case of `CCCOC(=O)c1cc(O)c(O)c(O)c1` it was “inactive”.
The same measure, in the same setting: in the case of `Nc1cc(S(=O)(=O)O)cc2cc(S(=O)(=O)O)cc(O)c12` it was “inactive”; in that of `CCn1c2ccccc2c2cc(N)ccc21`, “inactive”.
For the compound `OCC(CO)N[C@H]1C[C@](O)(CO)[C@@H](O)[C@H](O)[C@H]1O`, the “activity change, negative = inhibition” value was 4.75% [at 35.3 µM] (inactive).
On to `Nc1nc2ccccc2[nH]1`, for which the Potency result is “inactive”.
Take `CC(C)(O)CCC(C)(C)O`: the “activity change, negative = inhibition” value is -1.25% (inactive).
On the same count and under the same terms, the result for `CC(C)(C)NCC(O)COc1ccccc1OCC1CCCO1` (configuration not stated) reads 3.62% [at 35.3 µM] (inactive).
Turning to `Cc1cc(OCCOCC[N+](C)(C)Cc2ccccc2)ccc1C(C)(C)CC(C)(C)C`, the Potency was 688 nM (active) and 756 nM (active).
On the same count and under the same terms, in the case of `c1ccc2cc3c(ccc4ccccc43)cc2c1` it was “inactive”; in that of `COc1ccc(COC(C)=O)cc1`, “inactive”.
Still for that read-out and setting: the result for `CCN(CC)c1ccc2c(C)cc(=O)oc2c1` reads “inactive”.
Turning to `CCCCCCCCCCCCc1ccccc1O`, the “activity change, negative = inhibition” value was -24.9% (inactive).
On to `CN1C(=O)c2ccc([N+](=O)[O-])cc2C1=O`, for which the “activity change, negative = inhibition” value is -1.65% (inactive).
Still for that read-out and setting: in the case of `Cc1cc(C(C)(C)C)c(O)c(C(C)(C)C)c1` it was -28.9% [at 35.3 µM] (inactive).
For `OCCN1CCNCC1`, the Potency result was “inactive”.
For the compound `Cc1cccc(O)c1C`, the Potency result was “inactive”.
On to `C1COC(NC(C2CC2)C2CC2)=N1`, for which the “activity change, negative = inhibition” value is 3.01% [at 35.3 µM] (inactive).
The same measure, in the same setting: the result for `CCOC(=O)C(C)C(C)=O` (configuration not stated) reads 1.33% (inactive).
